Data as given in the supplement of paper PMC12067093, “Discovery and optimisation of a covalent ligand for TRIM25 and its application to targeted protein ubiquitination” (Chemical Science, 2025).
Targets with the largest changes are over-represented here; the source holds about 21,000 in all.

Compound: CC1Cc2ccccc2N1C(=O)C1CCCN(C1)C(=O)CCl (mixture of isomers) [TRIM25 ligand 11 (diastereomer mixture)]
Experiment: probe-labelled cysteine peptide fold change vs DMSO (competition) (log2 fold change); higher = less target engagement (more negative = stronger competition)
Conditions: THP-1, incubation time: 4 h
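Further: competitive chemoproteomic profiling in live THP-1 cells with an iodoacetamide desthiobiotin (IA-DTB) probe, comparing probe-labelled peptide intensities in compound-treated cells against DMSO-treated controls.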

UniProt Q8TCF1, sequence (Q8TCF1 whole entry, looked up): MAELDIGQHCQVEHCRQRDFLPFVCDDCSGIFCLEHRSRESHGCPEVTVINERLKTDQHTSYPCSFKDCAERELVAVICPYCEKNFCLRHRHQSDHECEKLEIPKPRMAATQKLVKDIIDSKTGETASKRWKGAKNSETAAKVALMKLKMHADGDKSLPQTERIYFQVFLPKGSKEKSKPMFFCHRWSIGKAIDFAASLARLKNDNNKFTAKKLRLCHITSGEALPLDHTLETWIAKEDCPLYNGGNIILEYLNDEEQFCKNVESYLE
UniProt Q9P2E3, sequence (Q9P2E3 whole entry, looked up): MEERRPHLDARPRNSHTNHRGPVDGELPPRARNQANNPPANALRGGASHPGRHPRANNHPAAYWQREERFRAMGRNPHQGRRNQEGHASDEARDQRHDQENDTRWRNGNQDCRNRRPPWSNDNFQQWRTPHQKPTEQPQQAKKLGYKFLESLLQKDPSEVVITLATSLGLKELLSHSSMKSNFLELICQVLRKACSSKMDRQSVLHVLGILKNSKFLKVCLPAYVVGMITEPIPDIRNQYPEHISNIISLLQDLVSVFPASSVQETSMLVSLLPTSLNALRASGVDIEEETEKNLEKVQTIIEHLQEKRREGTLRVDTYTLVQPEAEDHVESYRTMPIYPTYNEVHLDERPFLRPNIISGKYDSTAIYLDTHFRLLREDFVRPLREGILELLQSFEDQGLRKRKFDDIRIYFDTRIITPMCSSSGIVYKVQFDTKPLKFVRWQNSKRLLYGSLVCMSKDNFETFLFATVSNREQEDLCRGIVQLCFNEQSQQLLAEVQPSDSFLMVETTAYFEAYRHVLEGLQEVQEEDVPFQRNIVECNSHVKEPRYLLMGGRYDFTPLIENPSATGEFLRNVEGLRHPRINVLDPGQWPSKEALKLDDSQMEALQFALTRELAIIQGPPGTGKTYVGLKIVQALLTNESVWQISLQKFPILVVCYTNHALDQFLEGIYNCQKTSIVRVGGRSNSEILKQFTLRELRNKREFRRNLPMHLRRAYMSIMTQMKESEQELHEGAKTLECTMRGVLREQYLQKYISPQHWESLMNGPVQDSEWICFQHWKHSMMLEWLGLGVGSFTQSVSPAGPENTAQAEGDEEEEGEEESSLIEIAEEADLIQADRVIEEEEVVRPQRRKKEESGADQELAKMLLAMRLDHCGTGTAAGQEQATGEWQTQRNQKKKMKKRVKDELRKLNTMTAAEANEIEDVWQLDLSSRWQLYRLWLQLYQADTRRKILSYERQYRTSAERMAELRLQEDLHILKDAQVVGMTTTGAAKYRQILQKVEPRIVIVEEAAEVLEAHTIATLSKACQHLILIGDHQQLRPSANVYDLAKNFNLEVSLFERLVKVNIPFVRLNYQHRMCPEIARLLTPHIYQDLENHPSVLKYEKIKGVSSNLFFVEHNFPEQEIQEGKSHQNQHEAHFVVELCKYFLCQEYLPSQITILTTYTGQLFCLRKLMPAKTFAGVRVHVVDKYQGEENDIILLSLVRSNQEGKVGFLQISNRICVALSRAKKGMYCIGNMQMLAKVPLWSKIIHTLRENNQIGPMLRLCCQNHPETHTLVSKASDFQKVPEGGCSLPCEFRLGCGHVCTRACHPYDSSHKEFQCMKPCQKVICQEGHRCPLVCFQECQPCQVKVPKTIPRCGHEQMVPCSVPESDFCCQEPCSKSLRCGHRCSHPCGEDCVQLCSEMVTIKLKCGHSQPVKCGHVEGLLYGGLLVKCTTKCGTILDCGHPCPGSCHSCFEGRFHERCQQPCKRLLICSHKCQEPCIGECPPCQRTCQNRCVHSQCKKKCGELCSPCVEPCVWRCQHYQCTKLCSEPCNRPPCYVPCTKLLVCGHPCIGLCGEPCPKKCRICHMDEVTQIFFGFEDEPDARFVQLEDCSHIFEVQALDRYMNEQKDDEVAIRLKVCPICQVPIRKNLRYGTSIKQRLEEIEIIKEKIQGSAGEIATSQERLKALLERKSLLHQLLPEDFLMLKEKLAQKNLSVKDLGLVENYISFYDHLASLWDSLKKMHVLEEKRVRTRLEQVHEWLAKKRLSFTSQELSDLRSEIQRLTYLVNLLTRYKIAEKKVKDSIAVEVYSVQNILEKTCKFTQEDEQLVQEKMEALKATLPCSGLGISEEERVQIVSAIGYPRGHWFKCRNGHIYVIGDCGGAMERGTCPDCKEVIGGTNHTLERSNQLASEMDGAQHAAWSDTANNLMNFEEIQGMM
UniProt Q5T4F4, sequence (Q5T4F4 whole entry): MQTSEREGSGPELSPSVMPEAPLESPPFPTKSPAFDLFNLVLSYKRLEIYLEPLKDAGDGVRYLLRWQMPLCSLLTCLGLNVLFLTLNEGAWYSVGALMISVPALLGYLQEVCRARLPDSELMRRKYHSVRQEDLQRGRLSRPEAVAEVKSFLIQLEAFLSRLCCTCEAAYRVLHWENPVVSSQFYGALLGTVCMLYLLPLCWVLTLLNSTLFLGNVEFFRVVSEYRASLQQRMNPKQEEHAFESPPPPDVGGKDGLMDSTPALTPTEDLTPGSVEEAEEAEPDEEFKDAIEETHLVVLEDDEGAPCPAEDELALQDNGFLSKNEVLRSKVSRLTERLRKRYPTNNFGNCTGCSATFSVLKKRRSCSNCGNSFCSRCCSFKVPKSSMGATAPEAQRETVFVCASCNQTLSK
UniProt Q04917, sequence (Q04917 whole entry, looked up): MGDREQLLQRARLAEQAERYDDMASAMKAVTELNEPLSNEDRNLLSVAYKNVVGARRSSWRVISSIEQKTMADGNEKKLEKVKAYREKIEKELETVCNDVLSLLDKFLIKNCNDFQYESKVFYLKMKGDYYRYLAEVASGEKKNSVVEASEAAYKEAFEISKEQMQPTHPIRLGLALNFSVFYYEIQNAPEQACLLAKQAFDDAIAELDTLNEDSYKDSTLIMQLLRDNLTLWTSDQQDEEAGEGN
UniProt O43264, sequence (O43264 whole entry, looked up): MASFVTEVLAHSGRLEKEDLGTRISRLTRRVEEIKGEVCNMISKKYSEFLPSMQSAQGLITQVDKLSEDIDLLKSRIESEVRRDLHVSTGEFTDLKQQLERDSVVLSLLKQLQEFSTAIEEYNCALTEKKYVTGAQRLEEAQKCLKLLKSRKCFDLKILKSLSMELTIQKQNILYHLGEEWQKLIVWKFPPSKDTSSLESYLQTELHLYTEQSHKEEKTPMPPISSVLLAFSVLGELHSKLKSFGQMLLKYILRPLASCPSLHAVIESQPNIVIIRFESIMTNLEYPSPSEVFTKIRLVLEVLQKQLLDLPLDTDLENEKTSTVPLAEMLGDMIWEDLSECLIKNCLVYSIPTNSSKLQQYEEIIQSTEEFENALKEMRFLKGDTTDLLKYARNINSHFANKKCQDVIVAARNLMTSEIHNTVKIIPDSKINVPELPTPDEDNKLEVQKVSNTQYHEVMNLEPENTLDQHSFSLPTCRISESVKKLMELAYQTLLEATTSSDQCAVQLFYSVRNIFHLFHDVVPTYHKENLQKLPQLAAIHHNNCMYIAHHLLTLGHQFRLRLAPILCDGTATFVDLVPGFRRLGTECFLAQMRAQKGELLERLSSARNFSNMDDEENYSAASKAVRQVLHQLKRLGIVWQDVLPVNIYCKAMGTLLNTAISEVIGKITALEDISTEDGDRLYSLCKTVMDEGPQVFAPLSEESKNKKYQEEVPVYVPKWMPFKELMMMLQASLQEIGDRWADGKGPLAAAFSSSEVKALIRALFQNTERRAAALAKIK
UniProt A6NFI3, sequence (A6NFI3 whole entry, looked up): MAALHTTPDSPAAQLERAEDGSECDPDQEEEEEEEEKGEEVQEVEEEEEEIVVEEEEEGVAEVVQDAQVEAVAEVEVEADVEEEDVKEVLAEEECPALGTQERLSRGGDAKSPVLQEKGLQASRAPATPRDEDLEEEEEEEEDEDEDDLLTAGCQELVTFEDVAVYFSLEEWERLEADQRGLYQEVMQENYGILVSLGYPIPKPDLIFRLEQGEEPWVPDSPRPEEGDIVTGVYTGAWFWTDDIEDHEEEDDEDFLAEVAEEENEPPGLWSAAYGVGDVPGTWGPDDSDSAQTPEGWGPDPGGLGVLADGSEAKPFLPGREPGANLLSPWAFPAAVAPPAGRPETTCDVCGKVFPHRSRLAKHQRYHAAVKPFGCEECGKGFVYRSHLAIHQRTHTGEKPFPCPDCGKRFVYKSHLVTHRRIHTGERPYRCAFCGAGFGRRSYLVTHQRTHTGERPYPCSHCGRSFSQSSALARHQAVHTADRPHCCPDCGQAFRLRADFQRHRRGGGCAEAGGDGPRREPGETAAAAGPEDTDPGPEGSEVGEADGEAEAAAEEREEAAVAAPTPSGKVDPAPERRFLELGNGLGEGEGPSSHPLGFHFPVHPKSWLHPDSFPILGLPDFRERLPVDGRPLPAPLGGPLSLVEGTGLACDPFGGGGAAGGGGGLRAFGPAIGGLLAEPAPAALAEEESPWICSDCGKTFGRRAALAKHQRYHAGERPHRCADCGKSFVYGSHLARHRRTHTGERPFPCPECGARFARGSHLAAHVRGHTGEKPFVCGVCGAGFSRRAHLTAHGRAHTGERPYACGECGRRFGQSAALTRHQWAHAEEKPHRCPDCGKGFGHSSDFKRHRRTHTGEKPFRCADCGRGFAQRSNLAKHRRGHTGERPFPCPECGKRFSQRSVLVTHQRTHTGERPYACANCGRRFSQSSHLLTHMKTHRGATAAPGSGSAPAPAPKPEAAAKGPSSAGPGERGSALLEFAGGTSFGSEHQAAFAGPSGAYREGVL

Target	probe-labelled cysteine peptide fold change (10 µM)	probe-labelled cysteine peptide fold change (50 µM)
XRN2_Q9H0D6_296_HDELADSLPCAEGEFIFLR (UniProt Q9H0D6)	0.409	-0.0107
ZNF316_A6NFI3_861_CADCGR (UniProt A6NFI3)	0.139	0.163
ZFAND1_Q8TCF1_64_LKTDQHTSYPCSFK (UniProt Q8TCF1)	-0.0624	-0.388
ZFYVE27_Q5T4F4_353_RYPTNNFGNCTGCSATFSVLK (UniProt Q5T4F4)	-0.247	-0.0647
ZNFX1_Q9P2E3_1416_CGHVEGLLYGGLLVK (UniProt Q9P2E3)	-0.0464	-0.153
ZW10_O43264_588_LGTECFLAQMR (UniProt O43264)	0.647	0.508
YWHAH_Q04917_97_ELETVCNDVLSLLDK (UniProt Q04917)	-0.1	-0.178
XRN2_Q9H0D6_736_FSLDEEAILPDQIVCSPVPMLR (UniProt Q9H0D6)	0.234	0.0197
ZNF417_Q8TAU3_56_DVMLENLALISSLGCWCGSK<|>ZNF587_Q96SQ5_56_DVMLENLALISSLGCWCGSK (UniProt Q96SQ5+Q8TAU3)	0.112	0.104
